Experimental data: PubChem BioAssay AID1159580 (chemical genetic matrix, 2015)
Several values for one entry are separate records, joined by “and”; a condition that tells them apart may be missing. Identical values can stand only once. The whole screen tested about 5,500 compounds, of which about 2,000 (36%) were called active. Roughly 18% stayed inconclusive and do not appear here. Rule as the data show it: active = normalized growth mostly below about 0.91 (no sharp cut-off); inconclusive = no clear call, values can overlap the other calls; inactive = mostly above about 0.92. The list shows a part of the results.

Assay: chemical genetic growth profiling, strain panel (AID 1159580);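 also: tested at 20 µM; growth read once vehicle control cultures reached saturation at 30 °C; 1 = growth at the plate median or of vehicle wells; lower values mean less growth of the strain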
Settings: S. cerevisiae deletion strains, growth OD

Measured: normalized growth

COc1cc(OC)c2c(=O)c(OC)c(-c3ccc(OC)c(OC)c3)oc2c1
inactive: locus YAL021C, strain ccr4, stronger effect = lower value 1.01 | locus YAL026C, strain drs2, stronger effect = lower value 1.02 | locus YAL030W, strain snc1, stronger effect = lower value 1.02 | locus YBL061C, strain skt5, stronger effect = lower value 1 | locus YBR009C, strain hhf1, stronger effect = lower value 1.01 | locus YBR021W, strain FUR4, stronger effect = lower value 0.952 | locus YBR023C, strain chs3, stronger effect = lower value 1.01 | locus YBR171W, strain sec66, stronger effect = lower value 1.04 | locus YBR229C, strain ROT2, stronger effect = lower value 1 | locus YBR231C, strain swc5, stronger effect = lower value 1 | locus YBR279W, strain paf1, stronger effect = lower value 1.02 | locus YCL011C, strain gbp2, stronger effect = lower value 1.01 | locus YCL016C, strain dcc1, stronger effect = lower value 1.01 | locus YCL029C, strain bik1, stronger effect = lower value 1.01 | locus YCL061C, strain MRC1, stronger effect = lower value 1.02 | locus YCL069W, strain vba3, stronger effect = lower value 1.02 | locus YCR088W, strain abp1, stronger effect = lower value 1.03 | locus YDL005C, strain med2, stronger effect = lower value 1.02 | locus YDL035C, strain GPR1, stronger effect = lower value 0.996 | locus YDL040C, strain nat1, stronger effect = lower value 1.01 | locus YDL074C, strain BRE1, stronger effect = lower value 0.995 | locus YDL101C, strain DUN1, stronger effect = lower value 1 | locus YDL185W, strain tfp1, stronger effect = lower value 1.01 | locus YDL192W, strain arf1, stronger effect = lower value 0.987 | locus YDR001C, strain nth1, stronger effect = lower value 1.02 | locus YDR069C, strain doa4, stronger effect = lower value 1.02 | locus YDR101C, strain arx1, stronger effect = lower value 1.01 | locus YDR137W, strain rgp1, stronger effect = lower value 1.06 | locus YDR150W, strain NUM1, stronger effect = lower value 0.998 | locus YDR159W, strain sac3, stronger effect = lower value 1.02 | locus YDR162C, strain NBP2, stronger effect = lower value 0.98 | locus YDR195W, strain ref2 1.04 | locus YDR297W, strain sur2, stronger effect = lower value 1.01 | locus YDR318W, strain mcm21, stronger effect = lower value 0.977 | locus YDR334W, strain swr1, stronger effect = lower value 1.02 | locus YDR335W, strain msn5, stronger effect = lower value 1.03 | locus YDR388W, stronger effect = lower value 0.995 | locus YDR392W, strain spt3, stronger effect = lower value 0.91 | locus YDR502C, strain sam2, stronger effect = lower value 1.01 | locus YEL003W, strain gim4, stronger effect = lower value 1.02 | locus YEL037C, strain rad23, stronger effect = lower value 1.02 | locus YEL061C, strain CIN8 (second series), stronger effect = lower value 1.02 | locus YEL061C, strain CIN8, stronger effect = lower value 1 | locus YER015W, strain faa2, stronger effect = lower value 1.01 | locus YER016W, strain bim1, stronger effect = lower value 1.01 | locus YER110C, stronger effect = lower value 1.02 | locus YER111C, strain swi4, stronger effect = lower value 1.03 | locus YER155C, strain BEM2 (second series), stronger effect = lower value 1.02 | locus YER155C, strain BEM2, stronger effect = lower value 1 | locus YER167W, strain BCK2, stronger effect = lower value 1 | locus YFR010W, strain ubp6, stronger effect = lower value 1.03 | locus YGL078C, strain dbp3, stronger effect = lower value 1.02 | locus YGL086W, strain mad1, stronger effect = lower value 1.01 | locus YGL167C, strain pmr1, stronger effect = lower value 1 | locus YGL173C, strain kem1, stronger effect = lower value 1.01 | locus YGL227W, strain vid30, stronger effect = lower value 1.02 | locus YGL240W, strain doc1, stronger effect = lower value 1.03 | locus YGL248W, strain PDE1, stronger effect = lower value 0.97 | locus YGL253W, strain hxk2, stronger effect = lower value 1.02 | locus YGR078C, strain PAC10, stronger effect = lower value 0.958 | locus YGR135W, strain pre9, stronger effect = lower value 0.968 | locus YGR252W, strain gcn5, stronger effect = lower value 0.915 | locus YHR013C, strain ard1, stronger effect = lower value 1.01 | locus YHR027C, strain rpn1, stronger effect = lower value 1.01 | locus YHR030C, strain SLT2, stronger effect = lower value 1.01 and 0.976 | locus YHR079C, strain IRE1 (second series), stronger effect = lower value 1.02 | locus YHR079C, strain IRE1, stronger effect = lower value 0.992 | locus YHR094C, strain hxt1, stronger effect = lower value 1.01 | locus YHR129C, strain ARP1, stronger effect = lower value 0.992 | locus YHR142W, strain chs7, stronger effect = lower value 1.01 | locus YHR200W, strain rpn10, stronger effect = lower value 1 | locus YIL066C, strain RNR3, stronger effect = lower value 0.982 | locus YIL073C, strain SPO22, stronger effect = lower value 1.03 | locus YIL125W, strain kgd1, stronger effect = lower value 1.02 | locus YIR030C, strain dcg1, stronger effect = lower value 1 | locus YJL092W, strain hpr5, stronger effect = lower value 1.02 | locus YJL095W, strain BCK1 (second series), stronger effect = lower value 1.01 | locus YJL095W, strain BCK1, stronger effect = lower value 0.934 and 1 | locus YJL115W, strain asf1, stronger effect = lower value 1.02 | locus YJL129C, strain trk1, stronger effect = lower value 1.01 | locus YJL134W, strain LCB3, stronger effect = lower value 1.01 | locus YJL154C, strain vps35, stronger effect = lower value 1 | locus YJL164C, strain tpk1, stronger effect = lower value 1.01 | locus YJL166W, strain qcr8, stronger effect = lower value 1 | locus YJL168C, strain set2, stronger effect = lower value 1.02 | locus YJL187C, strain SWE1 (second series), stronger effect = lower value 0.996 | locus YJL187C, strain SWE1, stronger effect = lower value 1.01 | locus YJR043C, strain POL32, stronger effect = lower value 1 | locus YJR066W, strain TOR1, stronger effect = lower value 0.941 | locus YJR075W, strain HOC1, stronger effect = lower value 0.986 | locus YKL009W, strain mrt4, stronger effect = lower value 1.02 | locus YKL068W, stronger effect = lower value 1 | locus YKL085W, strain MDH1 (second series), stronger effect = lower value 0.997 | locus YKL085W, strain MDH1, stronger effect = lower value 0.997 | locus YKL160W, strain elf1, stronger effect = lower value 0.995 | locus YKR001C, strain vps1, stronger effect = lower value 0.994 | locus YKR026C, strain gcn3, stronger effect = lower value 0.997 | locus YKR091W, strain srl3, stronger effect = lower value 1.02 | locus YLL001W, strain dnm1, stronger effect = lower value 1.03 | locus YLL026W, stronger effect = lower value 1.01 | locus YLL041C, strain sdh2, stronger effect = lower value 1.01 | locus YLR027C, strain aat2, stronger effect = lower value 1.01 | locus YLR039C, strain RIC1, stronger effect = lower value 0.976 | locus YLR058C, strain SHM2, stronger effect = lower value 0.984 | locus YLR102C, strain apc9, stronger effect = lower value 1.01 | locus YLR113W, strain HOG1, stronger effect = lower value 0.978 | locus YLR221C, strain rsa3, stronger effect = lower value 1.01 | locus YLR258W, strain gsy2, stronger effect = lower value 1.02 | locus YLR262C, strain YPT6 (second series), stronger effect = lower value 1.08 | locus YLR262C, strain YPT6, stronger effect = lower value 0.984 | locus YLR268W, strain sec22, stronger effect = lower value 1.03 | locus YLR320W, strain mms22, stronger effect = lower value 0.985 | locus YLR330W, strain CHS5, stronger effect = lower value 1.01 | locus YLR342W, strain FKS1 (second series), stronger effect = lower value 0.973 | locus YLR342W, strain FKS1, stronger effect = lower value 1.01 | locus YLR357W, strain rsc2, stronger effect = lower value 1.02 | locus YLR370C, strain arc18, stronger effect = lower value 1.01 | locus YLR371W, strain rom2, stronger effect = lower value 1.02 | locus YLR384C, strain iki3, stronger effect = lower value 1.01 | locus YLR418C, strain cdc73, stronger effect = lower value 0.954 | locus YML016C, strain PPZ1, stronger effect = lower value 0.992 | locus YML032C, strain rad52, stronger effect = lower value 0.987 | locus YML120C, strain ndi1, stronger effect = lower value 1.02 | locus YML124C, strain tub3, stronger effect = lower value 1 | locus YMR058W, strain fet3, stronger effect = lower value 1.03 | locus YMR078C, strain ctf18, stronger effect = lower value 1.01 | locus YMR125W, strain sto1, stronger effect = lower value 1.03 | locus YMR129W, stronger effect = lower value 1.03 | locus YMR205C, strain PFK2, stronger effect = lower value 1.03 | locus YMR223W, strain ubp8, stronger effect = lower value 0.972 | locus YMR231W, strain pep5, stronger effect = lower value 1.02 | locus YMR263W, strain SAP30, stronger effect = lower value 0.996 | locus YMR307W, strain GAS1, stronger effect = lower value 0.981 | locus YNL067W, strain RPL9B, stronger effect = lower value 1 | locus YNL071W, strain lat1, stronger effect = lower value 1.01 | locus YNL153C, strain GIM3, stronger effect = lower value 0.972 | locus YNL183C, strain NPR1, stronger effect = lower value 0.926 | locus YNL209W, strain ssb2, stronger effect = lower value 1.01 | locus YNL233W, strain BNI4, stronger effect = lower value 0.955 | locus YNL248C, strain rpa49, stronger effect = lower value 1.02 | locus YNL250W, strain rad50, stronger effect = lower value 1.03 | locus YNL271C, strain bni1, stronger effect = lower value 1.02 | locus YNL298W, strain CLA4, stronger effect = lower value 0.998 | locus YNL307C, strain MCK1, stronger effect = lower value 1.01 | locus YNL322C, strain KRE1 (second series), stronger effect = lower value 1.02 | locus YNR049C, strain mso1, stronger effect = lower value 1.02 | locus YNR052C, strain pop2, stronger effect = lower value 0.993 | locus YOL006C, strain TOP1, stronger effect = lower value 1.03 | locus YOL012C, strain htz1 0.947 | locus YOL147C, strain pex11, stronger effect = lower value 1.02 | locus YOR001W, strain rrp6, stronger effect = lower value 1.01 | locus YOR061W, strain CKA2, stronger effect = lower value 1.01 | locus YOR069W, strain VPS5, stronger effect = lower value 1.01 | locus YOR070C, strain gyp1, stronger effect = lower value 1.03 | locus YOR080W, strain dia2, stronger effect = lower value 1.01 | locus YOR083W, strain WHI5, stronger effect = lower value 0.997 | locus YOR106W, strain vam3, stronger effect = lower value 0.992 | locus YOR136W, strain idh2, stronger effect = lower value 1.02 | locus YOR144C, strain elg1, stronger effect = lower value 1.01 | locus YOR184W, strain ser1, stronger effect = lower value 0.992 | locus YOR231W, strain MKK1, stronger effect = lower value 1.01 | locus YOR265W, strain rbl2, stronger effect = lower value 1 | locus YOR270C, strain vph1, stronger effect = lower value 1.09 | locus YOR290C, strain snf2, stronger effect = lower value 1 | locus YOR316C, strain cot1, stronger effect = lower value 1.01 | locus YPL051W, strain arl3, stronger effect = lower value 0.993 | locus YPL078C, strain atp4, stronger effect = lower value 1.02 | locus YPL106C, strain sse1, stronger effect = lower value 0.999 | locus YPL240C, strain hsp82, stronger effect = lower value 1 | locus YPL256C, strain CLN2, stronger effect = lower value 0.976 | locus YPR119W, strain clb2, stronger effect = lower value 1.01 | locus YPR141C, strain kar3, stronger effect = lower value 1.02 | locus YPR163C, strain tif3, stronger effect = lower value 1 | locus YPR167C, strain met16, stronger effect = lower value 1.04 | strain wtn01, stronger effect = lower value 1.04
